Source: the supplement of paper PMC12645437, “Orthogonal IMiD-Degron Pairs Induce Selective Protein Degradation in Cells” (ACS Chemical Biology, 2025)
Whole data set: some 8,300 sequences, median “log2 fold change of degron read counts, EGFP-low vs EGFP+ sorted cells (limma voom), compound-induced degradation” near -1.1, cut for the highest 2% near 3.2. This is one part of a sample in which the highest values are shown more often than they occur.

T1: CRBN, Q96SW2
T1 chain: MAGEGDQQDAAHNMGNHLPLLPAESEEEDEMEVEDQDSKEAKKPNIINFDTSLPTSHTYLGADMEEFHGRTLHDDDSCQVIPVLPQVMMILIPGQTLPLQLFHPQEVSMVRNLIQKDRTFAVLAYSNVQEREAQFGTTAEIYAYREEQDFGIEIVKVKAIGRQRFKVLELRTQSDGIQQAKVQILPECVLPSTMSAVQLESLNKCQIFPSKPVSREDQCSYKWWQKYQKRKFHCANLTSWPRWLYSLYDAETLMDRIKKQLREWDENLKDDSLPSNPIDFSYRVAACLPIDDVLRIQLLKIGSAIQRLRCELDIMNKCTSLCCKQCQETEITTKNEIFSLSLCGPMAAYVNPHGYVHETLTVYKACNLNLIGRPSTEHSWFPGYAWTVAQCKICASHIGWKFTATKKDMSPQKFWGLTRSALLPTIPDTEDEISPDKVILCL


Target: T1, CRBN, Q96SW2
Assay: log2 fold change of degron read counts, EGFP-low vs EGFP+ sorted cells (limma voom), compound-induced degradation; higher = more compound-induced degradation of the degron-EGFP fusion; degrons are variants of IKZF1/3 zinc finger 2; compound dose not given here
Details: Jurkat, 18 h
[1] = compound: compound 19 (5-tert-butyl-thalidomide)
[2] = compound: compound 22 (5-morpholino-thalidomide)
[3] = compound: compound 33 (diphenyl IMiD analogue)
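Also: pooled lentiviral library of zinc finger degron-EGFP fusions in mCherry-positive Jurkat cells, FACS-sorted after compound exposure, with degron abundance counted by next-generation sequencing.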

Sequence	log2 fold change of degron read counts [1]	log2 fold change of degron read counts [2]	log2 fold change of degron read counts [3]	log2 fold change of degron read counts (compound: thalidomide)
FQCEICGHGFTQKGNLLRHIKL [46F_47Q_49E_50I_52G_53H_54G_55F_67L_, Q9UKT9]	-3.85	-4.27	-2.95	-2.21
LFCNQCGFYCTQKGNLLRHIKL [46L_47F_49N_50Q_52G_53F_54Y_55C_67L_, Q9UKT9]	-0.734	-0.67	-0.837	-0.422
FGCPICGARFTQKGNLLRHIKL [46F_47G_49P_50I_52G_53A_54R_55F_67L_, Q9UKT9]	3.39	2.28	0.0226	1.05
FWCPICGARFTQKGNLLRHIKL [46F_47W_49P_50I_52G_53A_54R_55F_67L_, Q9UKT9]	2.78	3.66	1.23	1.15
FQCPICGALFTQKGNLLRHIKL [46F_47Q_49P_50I_52G_53A_54L_55F_67L_, Q9UKT9]	-1.04	1.75	1.86	3.37
FSCPICGALFTQKGNLLRHIKL [46F_47S_49P_50I_52G_53A_54L_55F_67L_, Q9UKT9]	0.486	-0.0754	2.59	0.134
FRCPICGARFTQKGNLLRHIKL [46F_47R_49P_50I_52G_53A_54R_55F_67L_, Q9UKT9]	-0.853	-0.665	-0.334	0.377
FECPICGARFTQKGNLLRHIKL [46F_47E_49P_50I_52G_53A_54R_55F_67L_, Q9UKT9]	0.918	-0.107	1.75	3.37
FVCPICGARFTQKGNLLRHIKL [46F_47V_49P_50I_52G_53A_54R_55F_67L_, Q9UKT9]	0.924	2.47	0.874	2.71
FSCPICGARFTQKGNLLRHIKL [46F_47S_49P_50I_52G_53A_54R_55F_67L_, Q9UKT9]	2.63	2.4	0.555	1.65
FNCPICGARFTQKGNLLRHIKL [46F_47N_49P_50I_52G_53A_54R_55F_67L_, Q9UKT9]	2.1	1.39	-0.35	0.971
FYCPICGARFTQKGNLLRHIKL [46F_47Y_49P_50I_52G_53A_54R_55F_67L_, Q9UKT9]	2.38	2.5	0.405	-0.0683
FVCPICGALFTQKGNLLRHIKL [46F_47V_49P_50I_52G_53A_54L_55F_67L_, Q9UKT9]	-0.961	0.498	1.25	1.5
FLCPICGARFTQKGNLLRHIKL [46F_47L_49P_50I_52G_53A_54R_55F_67L_, Q9UKT9]	0.407	-0.333	0.469	1.92
FWCNQCGRQFTQKGNLLRHIKL [46F_47W_49N_50Q_52G_53R_54Q_55F_67L_, Q9UKT9]	-1.77	-1.3	-1.46	-1.87
FACEICGRNFTQKGNLLRHIKL [46F_47A_49E_50I_52G_53R_54N_55F_67L_, Q9UKT9]	-0.441	-1.8	-2.25	-1.66
FICNVCGALFTQKGNLLRHIKL [46F_47I_49N_50V_52G_53A_54L_55F_67L_, Q9UKT9]	-2.12	-1.66	0.0338	-0.727
FVCDICGALFTQKGNLLRHIKL [46F_47V_49D_50I_52G_53A_54L_55F_67L_, Q9UKT9]	-1.73	-0.858	-0.0343	-0.433
